Bioassay records as filed in PubChem BioAssay.
Only some compounds are listed: those with a hit (about 4.5% of all), similar ones and a draw of the others.
TPT1 inhibitor: blocks Candida albicans tRNA 2'-phosphotransferase. 300,000 compounds, 0.81% hits. inhibition, % at 5 µM. recombinant caTPT1, FP RNA substrate dephosphorylation. AID 1962;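 active = inhibition above the mean of all tested compounds plus 3 SD, set per screening campaign, cut at about 24% in these data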;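 also: plate controls were DMSO alone for no effect and ferristatin control at 100 nM for full effect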
Rpn11 inh: Rpn11 (human) deubiquitinase inhibition. inhibition, % at 20 µM. AID 588493. 360,000 compounds, 0.59% hits. human 26S proteasome, Ub4-pepOG fluorescence polarization; 20S core pre-blocked with epoxomicin. O00487;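 active = inhibition at 20 µM, scaled to each plate's controls, above about 33%, limit read from the data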
ZTA counter: counter-screen for EBNA-1 inhibitors: inhibitors of Epstein-Barr virus ZTA. inhibition, % at 11 µM. ZTA-DNA binding, fluorescence polarization. 320,000 compounds, 0.15% hits. P03206; in the data active = inhibition above about 33%
dFosB act-1: activators of mouse delta FosB homodimer; activation, % at 25 µM; P13346; 340,000 compounds, 0.99% hits; purified delta FosB, TAMRA-CDK5 oligo fluorescence polarization; percent of positive-control signal above neutral wells;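 active = mean activation above about 17%, with every replicate also reaching it, limit read from the data, passing the limit was not always enough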
GRIN3A LBD mod: NR3A (human) ligand-binding domain modulation. NR3A LBD differential scanning fluorimetry, Tm shift; 0% = protein alone, 100% = glycine-bound protein. Tm shift relative to glycine control, % at 25 µM. 340,000 compounds, 2.5% hits. AID 1259313;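 active = melting temperature shift of at least 10% of the positive control shift, at one fixed dose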
EBNA-1 inh: blocks EBNA-1 binding to DNA. EBNA-1 DNA binding, fluorescence polarization. inhibition, % at 14.8 µM. 300,000 compounds, 0.34% hits; in the data active = inhibition above about 28%
dFosB act-2: delta FosB (mouse) homodimer activation; AID 588690; 2,400 tested, under 10 active; purified delta FosB, TAMRA-CDK5 oligo fluorescence polarization; normalised: neutral wells 0, positive control 100; shares compounds with dFosB act-1; activation, % at 24.9 µM;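 active = highest replicate activation at or above 34% and every replicate reaching that threshold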;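 also: higher polarization means more probe DNA bound by delta FosB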
Rpn11 confirm: confirmation of human proteasome Rpn11 inhibitors; shares compounds with Rpn11 inh; purified human 26S proteasome, Ub4-pepOG fluorescence polarization; proteasome pretreated with epoxomicin; inhibition, % at 20 µM; 1,900 compounds, 29% hits
MMP-2 counter: counter-screen for RPN11 inhibitors: inhibition of human MMP-2; shares compounds with Rpn11 inh; recombinant MMP-2, FRET peptide cleavage fluorescence; inhibition, % at 20 µM; 1,900 compounds, 4% hits;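 also: human MMP-2 activated beforehand with APMA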
Thrombin FP: counter-screen for RPN11 inhibitors: inhibition of bovine thrombin; shares compounds with Rpn11 inh; bovine thrombin cleavage of Ub4-pepOG, fluorescence polarization; inhibition, % at 20 µM; 1,900 compounds, 13% hits;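 active = mean inhibition at least 40% at 20 µM, or signal 3 deviations below plate average, so some actives read negative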;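 also: plate controls were thrombin with DMSO for no effect and buffer wells lacking thrombin for full effect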
Target sequence (P00735 whole entry, looked up): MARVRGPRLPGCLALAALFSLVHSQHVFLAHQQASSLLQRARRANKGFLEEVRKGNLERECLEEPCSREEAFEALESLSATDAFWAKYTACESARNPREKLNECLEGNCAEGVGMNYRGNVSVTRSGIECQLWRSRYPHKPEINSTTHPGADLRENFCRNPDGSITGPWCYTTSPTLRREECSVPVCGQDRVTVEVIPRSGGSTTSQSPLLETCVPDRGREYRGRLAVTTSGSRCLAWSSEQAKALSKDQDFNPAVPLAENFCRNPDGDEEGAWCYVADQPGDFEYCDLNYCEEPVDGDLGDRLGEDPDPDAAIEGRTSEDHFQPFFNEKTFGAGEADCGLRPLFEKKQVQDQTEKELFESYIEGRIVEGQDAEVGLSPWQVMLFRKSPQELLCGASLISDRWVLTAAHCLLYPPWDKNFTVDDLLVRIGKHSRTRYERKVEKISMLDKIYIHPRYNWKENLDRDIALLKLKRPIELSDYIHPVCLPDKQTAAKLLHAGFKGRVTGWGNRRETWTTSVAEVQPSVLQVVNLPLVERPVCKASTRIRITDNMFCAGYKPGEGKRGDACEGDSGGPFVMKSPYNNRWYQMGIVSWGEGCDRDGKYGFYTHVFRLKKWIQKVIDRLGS
Starred values were filed as active, the others as inactive; · = not tested or not shown; + = active, no number. Rule as the data show it, unless noted: active = inhibition above about 40%; inactive = the rest.

SMILES | TPT1 inhibitor | Rpn11 inh | ZTA counter | dFosB act-1 | GRIN3A LBD mod | EBNA-1 inh | dFosB act-2 | Rpn11 confirm | MMP-2 counter | Thrombin FP
COc1ccc(Nc2ncnc3c2cnn3-c2cccc(C)c2)cc1OC | · | 8 | · | 5 | 0 | · | · | · | · | ·
O=C(CSc1nnc(SCc2ccc(Cl)cc2)s1)N/N=C/c1c[nH]c2ccccc12 | -1 | 125* | 18 | 38* | 24* | 16 | 5 | 68* | 20 | -3
COc1ccc(/C(C)=N/NC(=O)c2nnn(-c3nonc3N)c2-c2ccccc2)cc1 | -1 | 80* | 7 | 30* | -17 | -14 | 7 | 93* | 0 | -11
Cc1ccc(/C=N/NC(=O)CN2CCN(S(=O)(=O)c3ccc(Br)cc3)CC2)s1 | 0 | -1 | -5 | -4 | -4 | 6 | · | · | · | ·
Fc1ccc(N2CCN(C3=Nc4cccc5cccc3c45)CC2)cc1 | 19 | 42* | -6 | 22* | 1 | -3 | 2 | 8 | -25 | 0
COc1ccc(CC(=O)Nc2ccc(-c3nnc(-c4ccccc4)o3)cc2)cc1OC | 1 | 69* | 8 | 120* | 7 | 13 | -7 | 22 | 14 | -17
O=C(COc1ccc(/C=N/NC(=O)c2cc3ccccc3o2)cc1Br)Nc1ccccc1 | -1 | 118* | 9 | 66* | 1 | -9 | 4 | 41* | -105 | -15
Nc1nc2ccc([N+](=O)[O-])cc2[nH]1 | -7 | 5 | 10 | -7 | 0 | 6 | · | · | · | ·
Cc1nc(NC(=O)/C=C/c2ccccc2)sc1C(=O)Nc1ccccc1Cl | 1 | 40* | 15 | 39* | -1 | 3 | 3 | 38 | -41 | -17
O=C(/C=C/c1ccccc1Cl)Nc1ccc2c(c1)C(=O)NC2=O | 6 | 54* | -7 | 20* | 7 | 0 | 0 | 57* | 22 | -24
O=C(Cn1cnnn1)NCc1ccccc1 | -2 | -2 | -7 | 6 | -1 | 10 | · | · | · | ·
Cc1ccc(N=C2C(=O)Nc3ccccc32)cc1 | -1 | -7 | -3 | -4 | 3 | -4 | · | · | · | ·
CC(NCC(=O)Nc1cc(S(=O)(=O)N2CCOCC2)ccc1N1CCOCC1)c1ccco1 (stereo unspecified) | · | -14 | -3 | -6 | 4 | · | · | · | · | ·
Cc1cccc(NS(=O)(=O)c2cc3c(cc2C)n(C)c(=O)c(=O)n3C)c1 | -4 | -4 | -7 | -1 | 3 | -2 | · | · | · | ·
CCCCCn1cnc2sc(CC)cc2c1=O | 1 | 0 | 10 | -9 | 8 | 1 | · | · | · | ·
Cc1ccc(S(=O)(=O)N2CCN(C(=O)COC(=O)/C=C/c3ccc([N+](=O)[O-])cc3)CC2)c(C)c1 | · | 65* | · | 24* | 0 | · | -3 | -1 | -4 | -4
O=c1cc(O)c2c(=O)n(-c3ccccc3)c3c(c2o1)CCCCCC3 | 1 | 10 | 5 | -1 | -3 | -1 | · | · | · | ·
O=[N+]([O-])C(=C1SCCS1)C(=C(Cl)Cl)N1CCCCC1 | -6 | -1 | -9 | -3 | -1 | -4 | · | · | · | ·
C/C(=N\NC(=O)c1ccc(OC2OCCOC2Oc2ccc(C(=O)N/N=C(\C)c3ccncc3)cc2)cc1)c1ccncc1 (stereo unspecified) | 2 | + | 7 | 97* | -1 | -3 | 3 | 192* | -489 | 51*
Cc1ccc(NC(=O)COc2ccccc2C(=O)Nc2ccccc2)cc1Cl | -4 | 4 | 5 | -3 | -17 | -1 | · | · | · | ·
Fc1ccc(Nc2nc(-c3ccncc3)nc3ccccc23)cc1F | -2 | 80* | -5 | 89* | -4 | -11 | 2 | 17 | -18 | -23
